Reference: the supplement of paper PMC13380429

Tested on: Vero E6 infected with SARS-CoV-2
Assay: inhibition of SARS-CoV-2 cytopathic effect; higher = more antiviral protection, active = above 15
Conditions: 48 h

Measured: inhibition of SARS-CoV-2 cytopathic effect

COc1ccc(CCCO[C@@H](Cn2ccnc2)c2ccc(OC)cc2)cc1
inactive: 1 nM -4.38% | 8.33 nM -5.95% | 100 nM -10.2% | 833.33 nM -1.69% | 10000 nM 0.39%

O=c1cc(-c2ccc(O)cc2)oc2cc(O)cc(O)c12 [apigenin]
inactive: 1 nM -2.83% | 8.33 nM -3.34% | 100 nM -1.73% | 833.33 nM 0.85% | 10000 nM 6.4%

COc1ccc(OC)c(C(O)C(C)N)c1 (stereo not given) [methoxamine]
inactive: 1 nM 0.07% | 8.33 nM -0.09% | 100 nM 1.61% | 833.33 nM 3.81% | 10000 nM 0.66%

COc1cc2c(Nc3ccc(NC(=O)c4ccccc4)cc3)ncnc2cc1OCCCN1CCOCC1
inactive: 1 nM -0.39% | 8.33 nM 0.92% | 100 nM -0.95% | 833.33 nM 0.98% | 10000 nM 0.98%

CCC(=O)O[C@]1(C(=O)CCl)[C@@H](C)C[C@H]2[C@@H]3C[C@H](F)C4=CC(=O)C=C[C@]4(C)[C@@]3(F)[C@@H](O)C[C@@]21C [halobetasol-propionate]
inactive: 1 nM -3.17% | 8.33 nM -1.89% | 100 nM -2.65% | 833.33 nM 1.32% | 10000 nM 4.68%

O=C(CCCCCCCC(=O)NCCO)NCCO [adelmidrol]
inactive: 1 nM -2.2% | 8.33 nM 2.3% | 100 nM 5.54% | 833.33 nM -1.21% | 10000 nM 0.2%

Cc1cc2c(F)c(Oc3ncnn4cc(OC[C@@H](C)OC(=O)[C@H](C)N)c(C)c34)ccc2[nH]1 [brivanib-alaninate]
inactive: 1 nM -0.11% | 8.33 nM 4.65% | 100 nM 1.96% | 833.33 nM -0.19% | 10000 nM -7.17%

C[N+](C)(CCOc1ccccc1)Cc1ccccc1 [bephenium-hydroxynaphthoate]
inactive: 1 nM 2.11% | 8.33 nM 0.87% | 100 nM 0.58% | 833.33 nM 0.22% | 10000 nM -0.72%

C[C@H](CCC(=O)O)[C@H]1CC[C@H]2[C@@H]3[C@@H](O)C[C@@H]4C[C@H](O)CC[C@]4(C)[C@H]3CC[C@]12C [ursodiol]
inactive: 1 nM 0.455% | 8.33 nM 1.77% | 100 nM 3.56% | 833.33 nM 1.38% | 10000 nM 0.145%

CC(=O)OCC(=O)[C@@]1(O)CC[C@H]2[C@@H]3CCC4=CC(=O)CC[C@]4(C)[C@@]3(F)[C@@H](O)C[C@@]21C
inactive: 1 nM -1.46% | 8.33 nM -0.43% | 100 nM 0.97% | 833.33 nM -0.24% | 10000 nM 0.57%

Cc1ccc(C(=O)N(CCCN)[C@@H](c2oc3cc(Cl)ccc3c(=O)c2Cc2ccccc2)C(C)C)cc1
inactive: 1 nM 1.81% | 8.33 nM -1.04% | 100 nM -0.8% | 833.33 nM -2.79% | 10000 nM -24.6%

C[N+]1(C)CCc2cc3c(cc2[C@H]1[C@@H]1OC(=O)c2c1ccc1c2OCO1)OCO3 [bicuculline-methochloride-(-)]
inactive: 1 nM -4.58% | 8.33 nM 0.48% | 100 nM 0.65% | 833.33 nM 3.59% | 10000 nM -2.23%

CN1CCN(CC(=O)N2c3ccccc3C(=O)Nc3cccnc32)CC1 [pirenzepine]
inactive: 1 nM -0.09% | 8.33 nM -0.92% | 100 nM -2.09% | 833.33 nM -0.6% | 10000 nM -1.86%

CCOC(=O)c1ccc(C#Cc2ccc3c(c2)C(C)(C)CCS3)nc1 [tazarotene]
inactive: 1 nM 0.41% | 8.33 nM 0.89% | 100 nM 1.7% | 833.33 nM 3.69% | 10000 nM 0.98%

Cn1c2c(c3ccccc31)CCNCC2
inactive: 1 nM 3.79% | 8.33 nM 2.27% | 100 nM -0.51% | 833.33 nM 0.96% | 10000 nM -0.01%

C=C(NC(=O)C(=C)NC(=O)c1csc(C2=N[C@@H]3c4csc(n4)[C@H]4NC(=O)c5csc(n5)[C@H]([C@](C)(O)[C@@H](C)O)NC(=O)[C@H]5CSC(=N5)/C(=C/C)NC(=O)[C@H]([C@@H](C)O)NC(=O)c5csc(n5)[C@]3(CC2)NC(=O)[C@H](C)NC(=O)C(=C)NC(=O)[C@H](C)NC(=O)[C@H]([C@@H](C)CC)N[C@@H]2C=Cc3c([C@H](C)O)cc(nc3[C@H]2O)C(=O)O[C@@H]4C)n1)C(N)=O [thiostrepton]
inactive: 1 nM -2.64% | 8.33 nM -1.12% | 100 nM -4.03% | 833.33 nM 1.58% | 10000 nM 7.51%

CCCN(CCC)CCc1cccc2c1CC(=O)N2 [ropinirole]
inactive: 1 nM 0.18% | 8.33 nM -0.55% | 100 nM -1.05% | 833.33 nM 2.2% | 10000 nM -0.98%

COc1ccccc1S(=O)(=O)Nc1ccc2c(c1)CN(C)C(=O)N2
inactive: 1 nM 2.59% | 8.33 nM 3.07% | 100 nM 0.97% | 833.33 nM 1.47% | 10000 nM -5.29%

C[C@@]1(c2cc(-c3cncnc3)c(F)cc2F)CCSC(N)=N1
inactive: 1 nM -0.91% | 8.33 nM -3.4% | 100 nM -0.51% | 833.33 nM -2% | 10000 nM -3.12%

CC(=O)N1CCN(c2ccc(OC[C@@H]3CO[C@@](Cn4ccnc4)(c4ccc(Cl)cc4Cl)O3)cc2)CC1 (racemic) [ketoconazole]
inactive: 1 nM -0.87% | 8.33 nM -0.69% | 100 nM -1.88% | 833.33 nM 0.35% | 10000 nM 1.61%

N[C@@H](CSS(=O)(=O)O)C(=O)O [S-sulfo-L-cysteine]
inactive: 1 nM -0.33% | 8.33 nM 1.82% | 100 nM -0.09% | 833.33 nM 1.93% | 10000 nM 0.23%

CCCC[C@H]1C(=O)N(c2ccccc2)N(c2ccc(O)cc2)C1=O [oxyphenbutazone]
inactive: 1 nM 0.53% | 8.33 nM 1.14% | 100 nM 1.48% | 833.33 nM 3.6% | 10000 nM 10.9%

O=c1[nH]c([C@@H]2CCCN2)nc2c1oc1ccc(Cl)cc12
inactive: 1 nM -0.27% | 8.33 nM 0.12% | 100 nM 1.61% | 833.33 nM -0.54% | 10000 nM -2.54%

O=C(Nc1cccc(Nc2ncc(Br)c(NCCc3cnc[nH]3)n2)c1)N1CCCC1
inactive: 1 nM -2.91% | 8.33 nM -2.57% | 100 nM -1% | 833.33 nM -2.29% | 10000 nM -4.48%

CC(COc1ccccc1)NC(C)C(O)c1ccc(O)cc1 (stereo not given) [isoxsuprine]
inactive: 1 nM 0.69% | 8.33 nM 2% | 100 nM -0.95% | 833.33 nM 1.95% | 10000 nM -1.14%

Cc1ccc(NC2=NCCN2)c(Cl)c1 [tolonidine]
inactive: 1 nM 1.65% | 8.33 nM 0.34% | 100 nM 0.64% | 833.33 nM -0.01% | 10000 nM 0.42%

CO[C@H]1O[C@@H]2O[C@@]3(C)CC[C@H]4[C@H](C)CC[C@@H]([C@H]1C)[C@@]24OO3 [artemether]
inactive: 1 nM 7.32% | 8.33 nM 4.82% | 100 nM 2.64% | 833.33 nM -2.72% | 10000 nM 0.52%

CCCCCCCCCCCCCCC[C@@H](O)[C@@H](N)CO [safingol]
inactive: 1 nM 3.01% | 8.33 nM 0.67% | 100 nM 1.42% | 833.33 nM 2.02% | 10000 nM -4.84%

N[C@H]1CCN(O)C1=O
inactive: 1 nM -2.5% | 8.33 nM -0.335% | 100 nM -0.065% | 833.33 nM -1.54% | 10000 nM 0.17%

N=C(N)SCCc1ccc(OCc2ccc([N+](=O)[O-])cc2)cc1
inactive: 1 nM 1.92% | 8.33 nM -1.12% | 100 nM -0.47% | 833.33 nM -2.92% | 10000 nM -4.41%

N[C@@H](CC(=O)N1CCn2c(nnc2C(F)(F)F)C1)Cc1cc(F)c(F)cc1F [sitagliptin]
inactive: 1 nM -0.24% | 8.33 nM 1.03% | 100 nM 2.43% | 833.33 nM 3.7% | 10000 nM 1%

CCCCC1C(=O)N(c2ccccc2)N(c2ccccc2)C1=O [phenylbutazone]
inactive: 1 nM -0.14% | 8.33 nM 0.89% | 100 nM 0.31% | 833.33 nM 0.4% | 10000 nM 0.88%

O=C(O)c1ccc(S(=O)(=O)N(Cl)Cl)cc1 [halazone]
inactive: 1 nM -0.04% | 8.33 nM 2.43% | 100 nM -0.73% | 833.33 nM -4.46% | 10000 nM -0.76%

CCCNC(=O)NS(=O)(=O)c1ccc(Cl)cc1 [chlorpropamide]
inactive: 1 nM 0.91% | 8.33 nM 0.48% | 100 nM -1.08% | 833.33 nM -0.4% | 10000 nM -2.67%

Fc1ccc(-c2cncc(CN3CCN(c4cccc5c4OCCO5)CC3)c2)cc1 [adoprazine]
inactive: 1 nM -1.19% | 8.33 nM -1.15% | 100 nM 2.28% | 833.33 nM 1.56% | 10000 nM 0.22%

CC(C)c1cccc2c(-c3ccccc3)cc(-c3ccc(-c4ccc(C(=O)O)cc4)[nH]3)nc12
inactive: 1 nM 5.04% | 8.33 nM 4.89% | 100 nM 3.09% | 833.33 nM 5.27% | 10000 nM 3.56%

COC(=O)C1=C(C)NC(C)=C(C(=O)OCCSc2ccccc2)[C@@H]1C
inactive: 1 nM -2.31% | 8.33 nM -3.84% | 100 nM -2.77% | 833.33 nM -0.76% | 10000 nM 3.1%

CC(C)(C)c1cc(C=C(C#N)C#N)cc(C(C)(C)C)c1O [tyrphostin-A9]
inactive: 1 nM 1.9% | 8.33 nM 1.44% | 100 nM 4.1% | 833.33 nM 8.55% | 10000 nM 6.42%
